Hit rate of the full screen: of about 57,000 sequences, about 4,100 (7.2%) were called active. Rule as the data show it: active = GI50 up to about 1.1 µM and inactive = higher. The list is a sample of the results. Entries with a potency or affinity are not part of this list.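 Values below derive from 48-hour exposures of cells grown in 96-well plates, with endpoints linearly interpolated between the two concentrations bracketing the appropriate inhibition level. The concentration for 50% growth inhibition is given as GI50.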
Test system: COLO 205
Test: NCI tumour cell line growth inhibition, 48 h

Substance | GI50 [µM]
[Bis(aminomethyl)pentamethylenesilane]dichloropaltinum(II), CHEMBL2146202 | 2.07
[Bis(aminomethyl)tetramethylenesilane]tetrachloropaltinum(IV), CHEMBL2146189 | 8.51
[Bis(aminomethyl)dimethylsilane]dichloroplatinum (II), CHEMBL2146201 | 24.3
cis-Bis[[(trimethylsilyl)methyl]amino]tetrachloroplatinum(IV), CHEMBL2146191 | 2.07
[Bis(aminomethyl)tetramethylenesilane]dichloropaltinum(II), CHEMBL2146205 | 20.1
[Bis(aminomethyl)pentamethylenesilane]tetrachloropaltinum(IV), CHEMBL2146204 | 1.53
[Bis(aminomethyl)ethylmethylsilane]tetrachloroplatinum(IV), CHEMBL2146192 | 5.15
mu-(1,7-nanodiamine-N,N')bis-(cis-aminedichloroplatimum (II)), CHEMBL2146215 | 6
[Bis(aminomethyl)dimethylsilane]tetrachloroplatinum(IV), CHEMBL2146190 | 11.6
[Bis(aminomethyl)diethylsilane]tetrachloroplatinum(IV), CHEMBL2146203 | 11.9
CISPLATIN, CHEMBL11359 | 13.4
